What all share (assay): yeast three-hybrid, YBZ-1, SC-Leu-His + 0.5 mM 3-AT, 4 days
Settings in all cases: tags: N-Gal4 AD-HA kept; label: inside an RPR1-promoter hybrid RNA with tandem MS2 sites; ssRNA

For one assay, the target named is T1, PUM1 PUF domain R6-IWR (Homo sapiens, UniProt Q14671 828-1176, N1043I;Y1044W;Q1047R).
T1 sequence: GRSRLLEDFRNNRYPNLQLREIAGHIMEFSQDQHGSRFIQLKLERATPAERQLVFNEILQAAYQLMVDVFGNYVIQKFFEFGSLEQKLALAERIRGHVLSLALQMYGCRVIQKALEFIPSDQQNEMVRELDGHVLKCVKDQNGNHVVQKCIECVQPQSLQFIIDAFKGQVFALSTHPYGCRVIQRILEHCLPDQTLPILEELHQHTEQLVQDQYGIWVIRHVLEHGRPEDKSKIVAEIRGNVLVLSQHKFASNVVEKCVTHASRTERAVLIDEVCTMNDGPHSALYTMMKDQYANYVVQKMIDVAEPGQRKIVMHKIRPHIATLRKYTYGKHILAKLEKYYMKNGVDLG
The essentials: (§1)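 The interaction score is the logarithmic change in variant frequency from input to selection. It uses log2, with a pseudocount of 1 for absent variants, and frequencies came from PCR-amplified, Illumina-sequenced repeat regions. The libraries were Pumilio-1 PUF domains randomized at the three base-contacting residues per repeat, co-expressed with matching RNA elements in strain YBZ-1 (LexA–MS2 coat fusion, HIS3 reporter). Plating lasted four days on SC-Leu (input) or SC-Leu-His + 0.5 mM 3-AT (selection).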

Another assay has as its target PUM1 PUF domain R1-MVR (Homo sapiens, UniProt Q14671 828-1176, S863M;R864V;Q867R). In outline:
as §1

The next assay deals with PUM1 PUF domain R1-ARR (Homo sapiens, UniProt Q14671 828-1176, S863A;Q867R). In outline:
as §1

The target of the next assay is PUM1 PUF domain R5-SIS (Homo sapiens, UniProt Q14671 828-1176, C1007S;R1008I;Q1011S). The essentials:
as §1

For the next assay, the target named is PUM1 PUF domain R5-QCS (Homo sapiens, UniProt Q14671 828-1176, C1007Q;R1008C;Q1011S). The essentials:
as §1

The target of the next assay is PUM1 PUF domain R3-WWG (Homo sapiens, UniProt Q14671 828-1176, C935W;R936W;Q939G). In outline: as §1
Another assay concerns the target PUM1 PUF domain R4-NWP (Homo sapiens, UniProt Q14671 828-1176, H972W;Q975P). In outline: as §1
The next assay deals with PUM1 PUF domain R4-DYR (Homo sapiens, UniProt Q14671 828-1176, N971D;H972Y;Q975R). In outline:
as §1

The target in the next assay is PUM1 PUF domain R4-EYI (Homo sapiens, UniProt Q14671 828-1176, N971E;H972Y;Q975I). In outline: as §1
Another assay addresses PUM1 PUF domain R4-SNR (Homo sapiens, UniProt Q14671 828-1176, N971S;H972N;Q975R). The essentials: as §1
The next assay concerns the target PUM1 PUF domain R4-SWP (Homo sapiens, UniProt Q14671 828-1176, N971S;H972W;Q975P). In outline: as §1
The next assay concerns the target PUM1 PUF domain R5-RAC (Homo sapiens, UniProt Q14671 828-1176, C1007R;R1008A;Q1011C). In outline: as §1
In the next assay the target is PUM1 PUF domain R4-GWW (Homo sapiens, UniProt Q14671 828-1176, N971G;H972W;Q975W). The essentials:
as §1

For the next assay, the target named is PUM1 PUF domain R4-CYP (Homo sapiens, UniProt Q14671 828-1176, N971C;H972Y;Q975P). In outline: as §1
Another assay deals with PUM1 PUF domain R4-RNY (Homo sapiens, UniProt Q14671 828-1176, N971R;H972N;Q975Y). The essentials:
as §1

Another assay has as its target PUM1 PUF domain R5-HRL (Homo sapiens, UniProt Q14671 828-1176, C1007H;Q1011L). In outline:
as §1

The next assay concerns the target PUM1 PUF domain R5-KGS (Homo sapiens, UniProt Q14671 828-1176, C1007K;R1008G;Q1011S). In outline: as §1
The next assay concerns the target PUM1 PUF domain R3-RCN (Homo sapiens, UniProt Q14671 828-1176, C935R;R936C;Q939N). In outline: as §1
The target in another assay is PUM1 PUF domain R5-SPC (Homo sapiens, UniProt Q14671 828-1176, C1007S;R1008P;Q1011C). In outline: as §1
The target in a further assay is PUM1 PUF domain R5-MHA (Homo sapiens, UniProt Q14671 828-1176, C1007M;R1008H;Q1011A). In outline:
as §1

For “GGCUAGAACUAGUGGAUCCCCCGGCGCCCGGCGGCUCGAGCCCGGGUAAGUGAAAAUAGUCUGCAUGCCGCCGGGCGCCAUGCCUGCAGGUCGACUCUAGAAAACAUG”, the binding signal with PUM1 PUF domain R6-IWR was 1.61 log2 enrichment (interaction score).

For the sequence “GGCUAGAACUAGUGGAUCCCCCGGCGCCCGGCGGCUCGAGCCCGGGUAAGUGUAAAUUGUCUGCAUGCCGCCGGGCGCCAUGCCUGCAGGUCGACUCUAGAAAACAUG”, the binding signal with PUM1 PUF domain R1-MVR was 1.71 log2 enrichment (interaction score); in the assay with PUM1 PUF domain R1-ARR, 1.97 log2 enrichment (interaction score).

For “GGCUAGAACUAGUGGAUCCCCCGGCGCCCGGCGGCUCGAGCCCGGGUAAGUGUGAAUAGUCUGCAUGCCGCCGGGCGCCAUGCCUGCAGGUCGACUCUAGAAAACAUG”, the figures for the binding signal with PUM1 PUF domain R5-SIS and in the assay with PUM1 PUF domain R5-QCS were 3.76 log2 enrichment (interaction score) and 3.56 log2 enrichment (interaction score), respectively.

On to “GGCUAGAACUAGUGGAUCCCCCGGCGCCCGGCGGCUCGAGCCCGGGUAAGUGUAAGUAGUCUGCAUGCCGCCGGGCGCCAUGCCUGCAGGUCGACUCUAGAAAACAUG”, for which the binding signal with PUM1 PUF domain R3-WWG was 4.28 log2 enrichment (interaction score).

On to “GGCUAGAACUAGUGGAUCCCCCGGCGCCCGGCGGCUCGAGCCCGGGUAAGUGUAUAUAGUCUGCAUGCCGCCGGGCGCCAUGCCUGCAGGUCGACUCUAGAAAACAUG”, for which the binding signal in the assay with PUM1 PUF domain R4-NWP was 2.37 log2 enrichment (interaction score); in the assay with PUM1 PUF domain R4-DYR, 6.18 log2 enrichment (interaction score); in the assay with PUM1 PUF domain R4-EYI, 3.01 log2 enrichment (interaction score); with PUM1 PUF domain R4-SNR, 2.9 log2 enrichment (interaction score); with PUM1 PUF domain R4-SWP, 5.26 log2 enrichment (interaction score).

In the case of “GGCUAGAACUAGUGGAUCCCCCGGCGCCCGGCGGCUCGAGCCCGGGUAAGUGUAAAUCGUCUGCAUGCCGCCGGGCGCCAUGCCUGCAGGUCGACUCUAGAAAACAUG”, the values for the binding signal in the assay with PUM1 PUF domain R1-MVR and in the assay with PUM1 PUF domain R1-ARR were 2.85 log2 enrichment (interaction score) and 2.95 log2 enrichment (interaction score), respectively.

On to “GGCUAGAACUAGUGGAUCCCCCGGCGCCCGGCGGCUCGAGCCCGGGUAAGUGUAAAUAGUCUGCAUGCCGCCGGGCGCCAUGCCUGCAGGUCGACUCUAGAAAACAUG”, for which the binding signal was 6.32 log2 enrichment (interaction score) in the assay with PUM1 PUF domain R6-IWR; 0.59 log2 enrichment (interaction score) with PUM1 PUF domain R5-RAC; 1.4 log2 enrichment (interaction score) in the assay with PUM1 PUF domain R4-DYR; 3.18 log2 enrichment (interaction score) with PUM1 PUF domain R4-GWW; 5.36 log2 enrichment (interaction score) in the assay with PUM1 PUF domain R4-CYP; 3.7 log2 enrichment (interaction score) with PUM1 PUF domain R4-RNY. For the same sequence, in the assay with PUM1 PUF domain R4-SWP, the binding signal is 5.57 log2 enrichment (interaction score).

“GGCUAGAACUAGUGGAUCCCCCGGCGCCCGGCGGCUCGAGCCCGGGUAAGUGUCAAUAGUCUGCAUGCCGCCGGGCGCCAUGCCUGCAGGUCGACUCUAGAAAACAUG”: the results for the binding signal in the assay with PUM1 PUF domain R5-RAC, with PUM1 PUF domain R5-HRL and in the assay with PUM1 PUF domain R5-KGS were 3.54 log2 enrichment (interaction score), 2.78 log2 enrichment (interaction score) and 4.66 log2 enrichment (interaction score), respectively.

With “GGCUAGAACUAGUGGAUCCCCCGGCGCCCGGCGGCUCGAGCCCGGGUAAGUGUAAUUAGUCUGCAUGCCGCCGGGCGCCAUGCCUGCAGGUCGACUCUAGAAAACAUG”, the binding signal with PUM1 PUF domain R3-WWG was 4.2 log2 enrichment (interaction score); with PUM1 PUF domain R3-RCN it was 2.71 log2 enrichment (interaction score).

For the sequence “GGCUAGAACUAGUGGAUCCCCCGGCGCCCGGCGGCUCGAGCCCGGGUAAGUGUAAAUGGUCUGCAUGCCGCCGGGCGCCAUGCCUGCAGGUCGACUCUAGAAAACAUG”, the binding signal with PUM1 PUF domain R1-ARR is 0.69 log2 enrichment (interaction score).

On to “GGCUAGAACUAGUGGAUCCCCCGGCGCCCGGCGGCUCGAGCCCGGGUAAGUGUUAAUAGUCUGCAUGCCGCCGGGCGCCAUGCCUGCAGGUCGACUCUAGAAAACAUG”, for which the binding signal was 4.98 log2 enrichment (interaction score) with PUM1 PUF domain R5-HRL, 2.48 log2 enrichment (interaction score) with PUM1 PUF domain R5-SPC, 4.69 log2 enrichment (interaction score) in the assay with PUM1 PUF domain R5-MHA and 0.61 log2 enrichment (interaction score) with PUM1 PUF domain R5-QCS.

For the sequence “GGCUAGAACUAGUGGAUCCCCCGGCGCCCGGCGGCUCGAGCCCGGGUAAGUGUACAUAGUCUGCAUGCCGCCGGGCGCCAUGCCUGCAGGUCGACUCUAGAAAACAUG”, the binding signal with PUM1 PUF domain R4-DYR was 6.53 log2 enrichment (interaction score); in the assay with PUM1 PUF domain R4-GWW, 0.85 log2 enrichment (interaction score); with PUM1 PUF domain R4-CYP, 6.17 log2 enrichment (interaction score); with PUM1 PUF domain R4-SNR, 2.06 log2 enrichment (interaction score).
